An excerpt weighted towards active compounds, which were near 2.1% of everything screened.
m-calpain inh = inhibitors of pig calpain II; inhibition, % at 16 µM; purified calpain II, fluorogenic peptide substrate, 30 min; 220,000 compounds, 0.37% hits;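 active = inhibition above about 50%, limit read from the data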
ROMK mod = human ROMK K+ channel modulation, primary screen. P48048. Tet-inducible ROMK, thallium flux fluorescence; actives lie on both sides. B-score at 10 µM. 130,000 compounds, 2% hits;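 active = signal ratio slope over the read window, or its plate-corrected B-score, at least 3 SD from the plate mean, either direction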;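 also: B-score of the F/F0 ratio slope over 7 to 12 s after thallium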
Target sequence (P48048 whole entry, looked up): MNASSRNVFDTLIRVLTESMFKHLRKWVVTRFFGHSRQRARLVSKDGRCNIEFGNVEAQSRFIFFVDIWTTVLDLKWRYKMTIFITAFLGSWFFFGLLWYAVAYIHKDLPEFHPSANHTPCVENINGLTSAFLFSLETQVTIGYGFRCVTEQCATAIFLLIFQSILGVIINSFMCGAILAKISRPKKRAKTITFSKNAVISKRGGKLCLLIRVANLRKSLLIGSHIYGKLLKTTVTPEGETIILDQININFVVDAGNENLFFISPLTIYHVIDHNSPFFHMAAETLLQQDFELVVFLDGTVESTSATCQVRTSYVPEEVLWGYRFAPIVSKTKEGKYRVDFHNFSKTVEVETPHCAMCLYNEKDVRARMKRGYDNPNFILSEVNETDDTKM
Arbovirus inh = arbovirus infection inhibition. arbovirus infection cell-based antiviral screen. inhibition, % at 10 µM. 200,000 compounds, 0.37% hits; in the data active = inhibition above about 30%
Efa HMGR inh = blocks class II HMG-CoA reductase of Enterococcus faecalis; purified E. faecalis HMGR, NADPH absorbance 340 nm kinetic; inhibition, % at 10 µM; 190,000 compounds, 0.41% hits;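 active = inhibition above a set limit, the median over all tested compounds plus 3 SD, cut at about 9.5% in these data; inconclusive = no clear call, values can overlap the other calls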;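 also: enzyme runs in reverse so mevalonate oxidation gives rising NADPH absorbance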
HSV replic up = HSV replication enhancement. HSV replication augmentation in cells, fold increase. maximum fold increase. 220,000 compounds, 0.005% hits. AID 1956; in the data active = maximum fold increase above about 1.5; inconclusive = no clear call, values can overlap the other calls; tested in PC3 cells
ROMK hit retest = retested hit modulating human ROMK potassium channel; shares compounds with ROMK mod; normalized thallium flux (F/F0 slope) at 10 µM; 3,000 compounds, 54% hits; ROMK thallium flux, fluorescence ratio; stronger effect = lower value; AID 1917;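 active = Flux at 10 µM at least 3 SD below or above vehicle control mean in one or both replicates; inconclusive = no clear call, values can overlap the other calls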
Hits are given with their value; n = inactive; u = inconclusive; x = no result shown.

SMILES	m-calpain inh	ROMK mod	Arbovirus inh	Efa HMGR inh	HSV replic up	ROMK hit retest
Cn1nnc(NC(=S)NC(=O)Cc2ccccc2)n1	n	n	n	n	n	x
O=C(N/N=C/c1sc2ccccc2c1O)c1ccccc1	n	x	n	n	u	x
C=CCn1c(SCC(=O)N2CCc3ccccc3C2)nc2sc(CC)cc2c1=O	n	x	n	n	n	n
CC(C)(O)C(=O)NNC(=S)Nc1ccc(F)c(Cl)c1	n	n	n	n	n	x
Cn1cnnc1SCc1ccc(C(=O)N=Nc2c(O)n(Cc3ccc(Cl)cc3)c3ccccc23)cc1	n	-2.2	n	n	n	0.065
COc1ccccc1C/C(N)=N/OC(=O)c1ccc2c(c1)OCO2	n	-3.1	n	n	n	n
Cc1ccc(S(=O)(=O)N2CCN(C(=O)CSc3nc4ccccc4o3)C2)cc1	n	x	n	n	n	x
Cc1[nH][nH]c(=O)c1C(c1c(C)[nH][nH]c1=O)c1cn(Cc2ccc(Cl)c(Cl)c2)c2ccccc12	n	x	n	39.2	n	0.0559
Cn1c(=O)c(C(=O)Nc2ncccc2O)c(O)c2ccccc21	n	x	n	n	n	x
O=C(/C=C/c1ccccc1[N+](=O)[O-])c1ccccc1Br	n	-6.1	n	n	n	0.049
O=C(O)c1cccc(N/N=C/c2ccc(F)c(F)c2)c1	n	n	n	n	n	x
COc1cc(C(C(=O)NC2CCCCC2)N(Cc2ccco2)C(=O)c2cnccn2)cc(OC)c1OC (configuration not stated)	n	-13	n	n	n	n
CCC1CCCCN1S(=O)(=O)c1ccc(NC(=O)CSc2ncccc2C(=O)O)cc1 (configuration not stated)	n	x	n	n	n	x
Cc1cc([N+](=O)[O-])ccc1NC(=O)CN1C2CCC1CC(NC(=O)NC13CC4CC(CC(C4)C1)C3)C2 (configuration not stated)	n	n	n	n	n	x
O=C(CSc1nc2ccccc2o1)N1CCN(S(=O)(=O)c2ccc3ccccc3c2)CC1	n	-3.6	n	n	n	n
N#CC1=C(N)SC(N)=C(C#N)C1c1ccc(C(F)(F)F)cc1	n	-3.55	n	n	u	0.0454
Cc1occc1C(=O)Nc1ccc2c(c1)OCCO2	n	x	n	n	n	n
O=C(Cn1c2ccccc2c2nc3n(c(=O)c21)CCS3)Nc1ccccc1C(F)(F)F	n	-3.2	n	n	n	0.069
O=C(C1=C[C@H](C2CC2)C[C@H](OCc2ccc(CO)cc2)O1)N1CCOCC1	n	x	n	n	n	x
CC(C(=O)O)n1cc(Cl)cn1 (configuration not stated)	n	n	n	n	n	x
COc1cccc(C2CC(c3ccccc3Cl)Nc3nc(N)nn32)c1 (configuration not stated)	n	n	n	n	n	x
CCn1c(SCC(=O)Nc2nc3ccc(OC)cc3s2)nc2c1c(=O)n(C)c(=O)n2C	n	x	n	n	n	u
CCCSC(=S)c1c(C)[nH]n(-c2ccccc2)c1=O	n	x	x	x	n	0.12
O=C(Nc1ccc(Cl)cc1)N1N=CCC1c1ccccc1 (configuration not stated)	n	-3.1	x	x	n	0.064
CCN(CC)CCN1C(=O)C(=O)/C(=C(/O)c2ccc(OC(C)C)cc2)C1c1cccs1 (configuration not stated)	n	x	x	x	n	x
SMILES	m-calpain inh	ROMK mod	Arbovirus inh	Efa HMGR inh	HSV replic up	ROMK hit retest
CN1CCN(c2ccccc2NC(=O)COc2ccccc2)CC1	n	n	n	n	n	x
S=C(Nc1ccccc1)N1CCCCCCC1	n	n	n	n	n	x
Cc1ccccc1OC1=NS(=O)(=O)c2ccccc21	n	-2.57	n	n	n	0.0643
CC(C)Cc1cc(C(=O)N2CCN(C(c3ccccc3)c3ccccc3)CC2)no1	n	x	n	n	n	0.0622
COC(Cc1n[nH]c(=S)n1-c1ccccc1)OC	n	x	n	n	n	n
CCc1ccc2[nH]c(=O)c(CN(Cc3ccccc3OC)C(=O)Nc3ccccc3OC)cc2c1	n	0.96	n	n	n	n
Cc1cccc(C)c1NC(=S)NC(C)CCc1ccccc1 (configuration not stated)	n	x	n	n	n	x
Cc1cccc(-n2c3nc(=O)[nH]c(=O)c-3cc3cc([N+](=O)[O-])ccc32)c1	n	-2.8	38	n	n	0.048
Cc1ccccc1OCC(=O)NNC(=O)CSc1nc(N)cc(N)n1	n	n	n	n	n	x
COc1ccc(/C=N/NC(=O)CCc2n[nH]c(=O)[nH]c2=O)cc1OC	n	x	n	n	n	x
O=C(Nc1nc(-c2cccs2)c(C(=O)C(F)(F)F)s1)c1ccccc1	n	-6.53	n	n	x	0.054
Cc1ccsc1CN(C)Cc1nc(C2CC2)no1	n	n	n	n	n	x
CCOC(=O)c1c(NC(=O)CSc2nnc(-c3ccccc3)o2)sc(C(C)=O)c1C	n	x	n	n	n	x
O=[N+]([O-])c1ccc(Sc2n[nH]c(-c3ccc(Cl)cc3Cl)n2)nc1	n	x	n	n	n	0.06
CN(c1ccccc1)S(=O)(=O)c1cccc(NC(=O)c2cncc(Br)c2)c1	n	x	x	x	n	x
Cc1nn(-c2ccccc2)c(C)c1-c1nnc(-c2c(C)nn(-c3ccccc3)c2C)o1	n	x	x	x	n	x
COc1ccc(N2CCN(Cc3nc(-c4ccccc4)no3)CC2)cc1	n	n	n	n	n	x
OCCCCNCc1ccc(OCc2ccc(Cl)cc2Cl)cc1	n	x	n	n	n	0.053
Cc1ccc(S(=O)(=O)CCNC(=O)Cc2ccccc2)cc1	n	n	n	n	n	x
Nc1nc(SCc2ccc(F)cc2)ns1	n	n	n	n	n	x
COc1ccc(C2NCCc3c2[nH]c2ccccc32)cc1CN1CCc2cc(OC)c(OC)cc2C1C (configuration not stated)	n	-3.8	x	x	n	0.055
COc1cc(C(=O)Nc2nc(-c3ccc(Cl)cc3)c(C)s2)ccc1OCC(=O)Nc1ccc(F)cc1	n	x	n	n	n	x
CCN(c1ccccc1)S(=O)(=O)c1ccc(N)c(OC)c1	n	3.49	n	n	x	n
C/C(=N\NC(=O)c1ccccc1)c1cc2cc([N+](=O)[O-])ccc2oc1=O	n	-2.9	n	n	n	0.055
CN(C(=O)CSc1nnc(-c2ccncc2)n1C)C1CCS(=O)(=O)C1 (configuration not stated)	n	3.1	n	n	n	n
SMILES	m-calpain inh	ROMK mod	Arbovirus inh	Efa HMGR inh	HSV replic up	ROMK hit retest
COC(=O)c1ccccc1-c1ccc(/C=N/Nc2nc(N3CCCC3)nc(N3CCCC3)n2)o1	n	x	x	x	n	u
Cc1ccccc1SC1CCN(Cc2nc(C3CC3)no2)CC1	n	n	n	n	n	x
S=C(Nc1ccccc1)N1CCN(C(=S)Nc2ccccc2)CC1	n	-13	n	n	n	n
Nc1nnnn1CC(=O)N/N=C/c1ccccn1	n	x	x	x	n	x
COc1ccc(NC(=O)c2ccc(-c3ccccc3Cl)o2)cc1	n	n	n	n	n	x
CC(=O)Nc1cccc(Oc2ncnc3scc(-c4ccccc4)c23)c1	n	x	45.3	n	n	0.0607
COc1ccc(N/C=C/C(=C(C#N)C#N)N(C)C)cc1	n	x	n	n	n	x
COc1cccc(C2CC(C(F)(F)F)n3ncc(C(=O)Nc4c(C)n(C)n(-c5ccccc5)c4=O)c3N2)c1 (configuration not stated)	n	x	n	n	n	x
NNC(=O)c1ccc(COc2cccc3ccccc23)cc1	n	x	n	n	n	x
O=C(c1ccco1)N(Cc1ccc([N+](=O)[O-])cc1)c1ccc(Br)cc1	n	x	n	n	n	x
CN(c1ccccc1)S(=O)(=O)c1cccc(NC(=O)CCN2C(=O)C3CCCCC3C2=O)c1 (configuration not stated)	n	n	n	n	n	x
O=C(CN1CCN(S(=O)(=O)c2ccccc2)CC1)Nc1ccc2c(c1)CCC2	n	n	n	n	n	x

Assay outcomes: PubChem, several laboratories
